Screens (PubChem BioAssay)
Autofluor counter: compound fluorescence in toxin protease inhibitor counterscreen; compound autofluorescence counterscreen, microsphere flow cytometry; stronger effect = higher value; fluorescence intensity (concentration not given with the values); actives 3.1% (n = 360,000); AID 624483; in the data active = fluorescence intensity above about 16000; inconclusive = no clear call, values can overlap the other calls
MazF activator: MazEF (E. coli) toxin RNase activation; actives 0.32% (n = 350,000); activation, % at 20 µM; FAM/BHQ RNA-DNA oligo cleavage fluorescence, 5 h; P0AE70; AID 504720; in the data active = activation above about 50%
Target sequence (P0AE70 whole entry, looked up): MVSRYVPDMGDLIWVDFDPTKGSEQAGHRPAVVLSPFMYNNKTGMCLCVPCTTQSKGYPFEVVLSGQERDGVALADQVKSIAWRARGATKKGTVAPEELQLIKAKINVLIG
BoNT F protease: inhibitors of Botulinum neurotoxin F light chain protease | inhibition, % at 10 µM | Multiplex microsphere protease cleavage assay, flow cytometry | actives 0.22% (n = 360,000); in the data active = inhibition above about 35%, passing the limit was not always enough; inconclusive = no clear call, values can overlap the other calls; note: plate controls were buffer without enzyme for full effect and enzyme alone for no effect
VHR inh abs: inhibitors of human VHR1 phosphatase (DUSP3). actives 0.52% (n = 290,000). P51452. inhibition, % at 13.3 µM. recombinant VHR phosphatase, pNPP absorbance; in the data active = inhibition above about 50%
Target sequence (P51452 whole entry, looked up): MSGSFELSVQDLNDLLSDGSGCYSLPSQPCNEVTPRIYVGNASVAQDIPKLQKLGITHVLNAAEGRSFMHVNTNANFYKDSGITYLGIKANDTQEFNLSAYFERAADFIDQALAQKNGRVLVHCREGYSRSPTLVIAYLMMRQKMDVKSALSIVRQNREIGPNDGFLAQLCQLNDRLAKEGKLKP
BoNT-A LC inh2: BoNT A light chain protease inhibition. multiplex microsphere protease substrate cleavage, flow cytometry. inhibition, % at 10 µM. actives 0.17% (n = 360,000); note: plate controls were buffer without enzyme for full effect and enzyme alone for no effect
Anthrax LF prot: blocks Bacillus anthracis lethal factor protease; actives 0.12% (n = 360,000); inhibition, % at 10 µM; multiplex microsphere protease cleavage assay, LF; P15917; note: plate controls were buffer without enzyme for full effect and enzyme alone for no effect
Starred values were filed as active, the others as inactive; ? = inconclusive; / = not tested or not shown. The list is not random: actives were taken first. Their share in the collection is about 4.1%. Cut-off read from the data, not from the text of the source, unless noted: active = inhibition above about 30%; inconclusive = no clear call, values can overlap the other calls; inactive = below that.

SMILES	Autofluor counter	MazF activator	BoNT F protease	VHR inh abs	BoNT-A LC inh2	Anthrax LF prot
COc1ccc(NC(=O)[C@@H]2CCCN2S(=O)(=O)c2ccc(Cl)cc2)cc1	3209	5	-11	/	-1	-2
CCNC(=O)C1(C)CCN1C(=O)CCc1cccc(Cl)c1 (configuration not stated)	4108	/	0	/	0	-5
Cc1ccc2c(c1C)NC(=O)C2(O)CC(=O)c1ccc2c(c1)OCO2 (configuration not stated)	16395*	-9	0	0	?	-3
CC(C)CN1C(=O)c2ccc(NC(=O)c3ccco3)cc2C1=O	4241	3	2	0	-2	-6
Cc1cc(C)c(NC(=O)CS(=O)CC(=O)NCCN2CCCCCC2)c(C)c1 (configuration not stated)	3406	-17	-7	36	-5	-1
CC(C)CC(=O)Nc1c(C(=O)N2CCN(Cc3ccccc3)CC2)oc2ccccc12	3884	4	15	1	2	-1
CCCCSc1nnc(CCCCCNC(=O)OC(C)(C)C)o1	16992*	5	-2	21	-1	-4
CCN1CCN(Cc2ccc(OCc3ccccc3)cc2)CC1	20089*	-15	3	-6	4	-7
CC1CCCN(C/C=C/c2ccccc2[N+](=O)[O-])C1 (configuration not stated)	20230*	1	0	-11	1	-4
CCOc1ccc(CCN2C(=S)N([C@@H](Cc3ccc(O)cc3)CN3CCC[C@@H]3CN3C(=S)NC[C@@H]3Cc3ccccc3)C[C@@H]2Cc2ccc(O)cc2)cc1	6612	/	-1	/	0	-4
O=C(Nc1ccc2c(c1)OCCO2)C1CCN(S(=O)(=O)c2ccc3c(c2)OCCO3)CC1	21484*	6	-2	17	2	-1
COc1cc2cc(/C=C/C(=O)c3ccco3)c(Cl)nc2cc1OC	4079	267*	9	27	7	4
O=C1c2ccccc2CN1C(CO)Cc1ccccc1 (configuration not stated)	3929	14	-22	-14	-4	6
CCC(C(=O)N1CCN(Cc2ccc3c(c2)OCO3)CC1)n1nnc2ccccc2c1=O (configuration not stated)	3996	2	2	/	0	-7
Fc1cccc(Cc2c(-c3ccc(Cl)cc3)nc3c(Cl)cc(C(F)(F)F)cn23)c1	5907	/	-5	/	0	0
N#C/C(=C/c1ccc(-c2ccc([N+](=O)[O-])cc2)o1)C(=O)Nc1nc(-c2cccs2)cs1	3111	-2	0	/	0	-6
Cc1cc(C)cc(NC(=O)C2CCCN(c3nccc(C)n3)C2)c1 (configuration not stated)	16127*	-21	1	13	0	-4
COc1ccc(Cc2nnc(NC(=O)C3CC(=O)N(c4ccccc4)C3)s2)cc1OC (configuration not stated)	4256	-9	3	58*	2	0
CC(NC(=O)C1CCN(C(=O)c2cccs2)CC1)c1ccc(S(N)(=O)=O)cc1 (configuration not stated)	8896	6	4	/	0	4
O=C(c1ncn(Cc2ccccc2)c1C(=O)N1CCc2ccccc2C1)N1CCc2ccccc2C1	2703	3	0	/	1	-3
N#Cc1c(NC(=S)NC(=O)Cc2cccs2)sc2c1CCCCC2	20268*	7	7	21	5	-4
COc1ccc(Cl)cc1NC(=O)c1cccc([N+](=O)[O-])c1O	4030	5	-1	/	0	9
O=S(=O)(c1ccc2c(c1)OCCO2)N1CCC(c2nc3ccccc3[nH]2)CC1	22441*	1	3	7	3	0
COc1ccccc1-c1nnc(SC2CCc3ccccc3NC2=O)s1 (configuration not stated)	20615*	-11	-2	20	?	2
Cc1ccc(S(=O)(=O)N2CCC(C(=O)N/N=C/c3cccn3C)CC2)cc1	3632	-2	-9	/	0	-6
SMILES	Autofluor counter	MazF activator	BoNT F protease	VHR inh abs	BoNT-A LC inh2	Anthrax LF prot
COCCN1C[C@@H](CO)O[C@@H](n2cnc3c(N(C)C(C)C)ncnc32)C1	4324	/	-11	/	0	1
CC1CCN(C(=O)CCCC(=O)N2CCC(C)CC2)CC1	6048	-8	5	14	2	-2
O=C(OCC#CCSc1nnc(-c2ccccc2)o1)c1cccs1	17034*	-7	-3	11	-2	-3
Cc1ccc(-c2nc(-c3cccnc3)no2)cc1	4766	3	9	-3	0	-2
CC(=O)N(Cc1ccccc1)Cc1nc2sc(C)c(C)c2c(=O)[nH]1	3475	7	-3	7	-1	-6
CCN(CC)C(=O)C1=C(C)NC(=O)NC1c1c(F)cccc1Cl (configuration not stated)	16958*	5	-7	-6	-1	-4
CC(=O)Nc1c(Cl)cc2c(c1Cl)C(=O)c1ccccc1-2	2674	9	3	/	1	-8
CCCCCn1c(CN2CCN(c3cccc(Cl)c3)CC2)nc2c1c(=O)[nH]c(=O)n2C	20547*	-2	-2	40	0	-8
CC(C(=O)NCc1cccs1)N1CCN(S(=O)(=O)c2ccc3c(c2)OCCCO3)CC1 (configuration not stated)	6388	-2	2	/	0	2
Cc1cc(Cl)c(S(=O)(=O)Nc2ccon2)cc1OCC(=O)NC1CCCCC1	10581	0	8	-2	-1	-15
COc1c(F)c(F)c(C(=O)Nc2ccc(N3CCN(C(C)=O)CC3)c(Cl)c2)c(F)c1F	17323*	1	-7	4	?	-5
COc1ccc(C(C)=O)cc1COC(=O)c1ccc(C)c(S(=O)(=O)N2CCOCC2)c1	6133	3	2	/	-3	3
CC(=O)N1c2ccc(S(=O)(=O)N3CCCCC3)cc2CC1C(=O)Nc1ccc(C)cc1 (configuration not stated)	5876	6	-1	10	-1	-4
COc1cc(/C=C2/SC(=S)N(CC(=O)NC(C)(C)C)C2=O)cc(OC)c1OC	6534	-96	28	4	31*	27
Oc1ccccc1-c1nc(NCc2ccco2)c2ccccc2n1	?	120*	?	10	2	9
N#Cc1c(NC(=O)CSc2ncn[nH]2)sc2c1CCCCC2	22487*	-5	-2	10	?	-1
CCN(CC)C(=O)[C@H]1C[C@H](CC(=O)NCCc2ccccn2)C(=O)N2CCc3c([nH]c4ccc(Cl)cc34)[C@]12C	3616	-4	-2	/	0	0
NC(=O)CSc1nnc2n(N)c(=O)c3ccccc3n12	3156	3	7	/	-1	-4
COc1ccc2c3c([nH]c2c1)C1(NCC3)C(=O)Nc2ccccc21 (configuration not stated)	4494	0	-13	-12	-1	-2
O=C(CNCc1ccc(F)cc1)Nc1ccc(C(=O)N2CCCCC2)cc1	3680	2	-7	26	-1	-11
CCOC(=O)C1(C)CCCCCN1C(=O)c1snnc1C (configuration not stated)	2869	/	-1	/	0	0
COc1ccc(-c2nc(CN3CCC(C(=O)N4CCOCC4)CC3)c(C)o2)cc1C	6055	2	0	57*	-2	-1
CCCCC(CC)C(=O)Nc1ccc(Nc2ccccc2)cc1 (configuration not stated)	2081	-4	-10	-7	0	-7
CC(C)(C)CC(=O)N1CCN(c2ccc(S(=O)(=O)N3CCOCC3)cc2[N+](=O)[O-])CC1	8215	-8	-4	/	-4	-1
